Screening results (PubChem BioAssay)
Most compounds without a hit are left out; they make up all but 4.1% or so of the library.
PolyA inh – yeast polyadenylation inhibition; activity score, % at 12 µM; actives 0.02% (n = 300,000); S. cerevisiae SKY197-pL101 polyadenylation reporter, beta-gal luminescence; efflux-impaired pdr1/pdr3 knockout yeast; score 100 = 6 SD above DMSO; AID 1875;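 active = lowest replicate activity score at least 50, where 100 means six control SD above control mean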;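 also: yeast exposed to compound for 9 h at 30 °C; higher score means more reporter readthrough which indicates perturbed polyadenylation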
ssDAF-12 act – activates DAF-12 receptor from parasite S. stercoralis; HEK293 ssDAF-12/GRIP1 lit1-tk-luc reporter, luminescence; % of 3 µM dafachronic acid response; activation, % at 6.8 µM; actives 1% (n = 370,000); AID 652126;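 active = activation above the mean over all tested compounds plus 3 SD, cut at about 0.9% in these data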;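 also: 0% = DMSO-only wells and 100% = 3 µM delta7-dafachronic acid wells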
DAX1 inh-1 – inhibitors of human orphan nuclear receptor DAX1 (NR0B1) | AID 504766 | HEK293 Gal4-DAX1 luciferase reporter, luminescence | inhibition, % at 6.75 µM | actives 0.99% (n = 340,000) | P51843;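 active = inhibition above the mean over all tested compounds plus 3 SD, cut at about 4.2% in these data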;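 also: 0% = DAX1-transfected cells with DMSO and 100% = empty-vector control cells with DMSO; inhibition shows as a rise in luminescence from relieved DAX1 repression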
Target sequence (P51843 207-470 limits assumed): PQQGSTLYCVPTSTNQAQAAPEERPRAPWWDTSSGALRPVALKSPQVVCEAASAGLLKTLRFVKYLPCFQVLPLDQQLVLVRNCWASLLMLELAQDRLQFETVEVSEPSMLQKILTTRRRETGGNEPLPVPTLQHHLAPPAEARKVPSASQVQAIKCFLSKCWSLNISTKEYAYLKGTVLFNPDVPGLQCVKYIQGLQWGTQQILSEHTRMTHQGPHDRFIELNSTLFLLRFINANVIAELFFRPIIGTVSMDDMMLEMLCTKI
DAX1 inh-2 – inhibitors of DAX1 repression of SF-1 activated StAR promoter; HEK293T StAR-luciferase reporter, SF-1/DAX-1 repression relief; inhibition, % at 6.8 µM; actives 1.1% (n = 370,000); AID 652010;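 active = inhibition above the mean over all tested compounds plus 3 SD, cut at about 3.6% in these data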;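 also: 0% = DAX-1 cells with DMSO and 100% = cells lacking DAX-1 with DMSO; higher inhibition means more luminescence from relief of DAX-1 repression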
hgDAF-12 ag – activates the H. glycines DAF-12 receptor ligand-binding domain; HEK293 GAL4-hgDAF12 UAS-luciferase reporter, agonist luminescence; normalized to butyrate control; activation, % at 6.8 µM; actives 1.8% (n = 370,000); AID 687014;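 active = activation above a cutoff set at the mean of all screened compounds plus 3 SD, cut at about 10% in these data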;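 also: 0% = DMSO wells and 100% = sodium butyrate wells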
hcDAF-12 act – activators of H. contortus DAF-12 nuclear receptor; actives 1.4% (n = 370,000); AID 652067; HEK293 hcDAF-12 lit1-tk-luc reporter, luminescence; 0% DMSO, 100% Δ7-dafachronic acid; activation, % at 6.8 µM;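 active = activation above the mean of all tested compounds plus 3 SD, cut at about 5.5% in these data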;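 also: 100% = response to 3 µM Δ7-dafachronic acid high control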
Numbers without * were called inactive; · = no result given.

SMILES | PolyA inh | ssDAF-12 act | DAX1 inh-1 | DAX1 inh-2 | hgDAF-12 ag | hcDAF-12 act
CCN(CC)c1cc2c(c3c1ccn3C)C1CCC2O1 (stereo not drawn) | · | 0.9* | · | 0 | -2 | -2
Cc1ccc(CNC(=O)CCc2ccc(S(=O)(=O)NC3CCCCC3)cc2)cc1 | -20 | -2 | 0 | 0 | -3 | 5.8*
CNc1nc(-c2c[nH]c3ccccc23)cs1 | -10 | 0 | 0 | -1 | 0 | 3
CC(NC(=O)CN1C(=O)NC2(CCCCCCC2)C1=O)c1ccccc1 (stereo not drawn) | · | 0 | 0 | -1 | -1 | 2
Cc1c(C)n(Cc2ccc(-c3ccccc3C(=O)O)cc2)c2ccc(C(=O)N[C@@H](C)c3ccc(Br)cc3)cc12 | · | 0 | · | -1 | 0 | 0
COc1ccc(-n2nc(C(=O)NCC(=O)N3CCCCC3)c3ccccc3c2=O)cc1 | 8 | -1 | 1 | 0 | 0 | 0
CCN(CC)C(=O)CSc1ncnc2sccc12 | 17 | -2 | 1 | -1 | 0 | 0
CC(C)c1ccc(NC(=O)O[C@H]2CC[C@@]34CCCN3C(=O)CCC[C@H]4[C@H]2C)cc1 | · | -2 | · | · | -4 | -4
Cc1ccc(Cl)cc1NC(=O)CCN1C(=O)C2C3CCC(C3)C2C1=O (stereo not drawn) | -8 | -1 | 1 | 0 | -1 | 0
COc1ccc(OCc2cc(C(=O)N[C@H]3CCCCNC3=O)no2)c(Cl)c1 | 4 | -1 | 1 | 3.6* | 4 | 1
O=C1CC(c2ccco2)CC2=C1C=Nc1ccccc1N2 (stereo not drawn) | -4 | -2 | -2 | 0 | 0 | -2
CCC(C)(C)NC(=O)Cn1c(-c2ccc(C)cc2)noc1=O | -20 | -2 | 3 | 0 | 0 | -1
CSc1ccccc1NC(=O)c1ccccc1C | -6 | -1 | -1 | 0 | -1 | 0
Cc1ccc(-n2nc(C)c3c(C(=O)OCC(=O)N(C)C4CCS(=O)(=O)C4)cc(-c4ccccc4)nc32)cc1 (stereo not drawn) | 1 | -1 | 0 | 0 | -3 | 6.2*
O=C(COC(=O)c1ccco1)c1ccc2ccccc2c1 | 11 | -1 | 0 | 0 | 1 | 2
Cc1n[nH]c(C)c1CCC(=O)N/N=C/c1c(C)[nH]c2ccccc12 | 11 | -1 | 6.2* | 0 | 1 | 4
Cc1cccc(NC(=O)CN2CCN(C(=O)c3cc(C4CC4)nn3-c3ccccc3)CC2)c1C | · | -1 | 0 | 0 | -4 | 3
CCOC(=O)NN=C1c2ccccc2-c2ccccc21 | -7 | -2 | 0 | 0 | -1 | 0
O=C1Nc2cc(C(=O)NCCN3CCCCCC3)ccc2S/C1=C/c1ccccc1F | · | -1 | 1 | 1 | 0 | -1
CC(C)c1ccc(-c2nnc(N)s2)cc1 | -18 | 0 | 4 | 2 | 11* | 6.0*
OCCCNCc1ccc(N(c2ccccc2)c2ccccc2)cc1 | -9 | -1 | 5.9* | 0 | -2 | 0
CCOC(=O)CCCNC(=O)OC1CC2CC1[C@H]1CCCCN1[C@H]2Cc1ccccc1 (stereo partly drawn) | · | 0 | · | 0 | -4 | -1
Cc1ccc2sc(-c3ccc(NC(=O)c4cc(-n5cnnc5)ccc4Cl)cc3)nc2c1 | 3 | -1 | 1 | 2 | 11* | 1
CCCc1nc2ccc(C(=O)OC)cn2c1Cc1ccccc1 | · | 1.0* | · | 0 | 1 | 5
O=C(N/N=C/C1CC2CCC1C2)c1c[nH]c2ccccc12 (stereo not drawn) | -8 | 1 | 0 | 1 | 6 | 5.7*
SMILES | PolyA inh | ssDAF-12 act | DAX1 inh-1 | DAX1 inh-2 | hgDAF-12 ag | hcDAF-12 act
COc1ccc(CNc2ncnc3sccc23)cc1 | 114* | -2 | -3 | -1 | -6 | -5
CC(C)(C)c1ccc(-c2cc(C(=O)NNC(=O)Nc3ccccc3)c3ccccc3n2)cc1 | 9 | 1 | 3 | 3.9* | 11* | 4
COc1ccc(OCc2cc(C(=O)N(C)Cc3cc(C)no3)no2)c(Cl)c1 | -4 | 0 | 4 | 1 | 12* | 3
Cc1cc(C)c2c(n1)sc1c(=O)n(Cc3ccc(F)cc3)cnc12 | -17 | 0 | 4.5* | 0 | -1 | 0
COc1ccc(C(=O)Nc2ccc3[nH]ccc3c2)cc1 | 0 | 2.5* | -7 | 3 | 16* | 9.5*
O=C(C/C=N/OCc1ccc(Cl)cc1Cl)c1ccccc1 | 2 | -1 | 1 | 1 | 1 | 3
Cc1nn(-c2cccc(Cl)c2)c(Cl)c1/C=N/NC(=O)c1cccnc1 | -10 | -2 | 0 | -1 | 2 | -1
